# Results reported in PubChem BioAssay (EPA / NIEHS).
# Activity calls are given as the source filed them. How the source made its calls: active means hit-call score of the fitted dose curve at least 0.9, where 1 is the maximum; inactive means score below 0.9.
# Assay: ATG_BRE_CIS: Attagene CIS-FACTORIAL HepG2 Assay for human Bone Morphogenetic Protein (BMP) Response Element (BRE) (AID 2282933)
# Settings: HepG2 BMP response element reporter, Attagene transcription factor profiling; actives raise or lower the signal
# In short: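 A HepG2 multiplex reporter system measured inducible reporter mRNA 24 h post-dosing. Detection: RT-PCR, 6-FAM primer extension, HpaI digestion, capillary electrophoresis. Activity fitted bidirectionally relative to DMSO.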
Compound,outcome,AC50
O=C1C(Cl)=C(Cl)C(=O)C(Cl)=C1Cl,inactive,–
N#CCCCCC#N,inactive,–
CC1CCC(=O)O1 (stereo not drawn),inactive,–
COc1cc(OC)c(OC)cc1C=O,inactive,–
CC(C)c1ccc(O)cc1,inactive,–
C[N+](C)(C)CC(=O)[O-],inactive,–
CC(C)(c1cc(Cl)c(O)c(Cl)c1)c1cc(Cl)c(O)c(Cl)c1,inactive,–
O=C(NCNC(=O)NC1C(=O)NC(=O)N1CO)NC1C(=O)NC(=O)N1CO (stereo not drawn),inactive,–
[N-]=[N+]=CC(=O)OC[C@H](N)C(=O)O,inactive,–
COCC(=O)N(c1c(C)cccc1C)N1CCOC1=O,inactive,–
CC(C)CCCCCCCOP(=O)(Oc1ccccc1)Oc1ccccc1,inactive,–
CCC1CCC(=O)O1 (stereo not drawn),inactive,–
C=COCCCl,inactive,–
C=CCN(CC=C)C(=O)C(Cl)Cl,inactive,–
CC[N+](=O)[O-],inactive,–
CC(Cc1ccc(C(C)(C)C)cc1)CN1C[C@@H](C)O[C@@H](C)C1 (stereo partly drawn),–,50.3 µM (active)
[Cl-].[Cl-].[Cl-].[Yb+3],inactive,–
CCOC(=O)N(C)N=O,inactive,–
O=CNC(N1CCN(C(NC=O)C(Cl)(Cl)Cl)CC1)C(Cl)(Cl)Cl (stereo not drawn),inactive,–
CCC[N+](=O)[O-],inactive,–
CC(C)(O)C#N,inactive,–
CC(C)C#N,inactive,–
S=c1[nH]c2ccccc2[nH]1,inactive,–
CCCCCc1cc(O)cc(O)c1,inactive,–
c1ccc(Nc2ccc3ccccc3c2)cc1,inactive,–
CSc1nc(N=[N+]=[N-])nc(NC(C)C)n1,inactive,–
CC=Cc1ccc2c(c1)OCO2,inactive,–
Cc1ccc(OP(=O)(Oc2ccc(C)cc2)Oc2ccc(C)cc2)cc1 (tested in a mixture with another compound),inactive,–
